Assay results from PubChem BioAssay.

Columns and labels:
[1] = tested on: Botulinum neurotoxin type F light chain protease (Clostridium botulinum); assay: Clostridium botulinum type F light chain protease inhibitors, microsphere substrate cleavage, validation (AID 588459); conditions: multiplex microsphere protease substrate cleavage assay, flow cytometry; at 10 µM; stronger effect = higher value
[2] = molecular target: Botulinum neurotoxin type A (Clostridium botulinum) (UniProt P0DPI0); assay: BoNT/A light chain protease inhibitors, biochemical, multiplex microsphere flow cytometry, validation set (AID 588460); conditions: at 10 µM, stronger effect = higher value
Botulinum neurotoxin type A (Clostridium botulinum), sequence (P0DPI0 whole entry, looked up): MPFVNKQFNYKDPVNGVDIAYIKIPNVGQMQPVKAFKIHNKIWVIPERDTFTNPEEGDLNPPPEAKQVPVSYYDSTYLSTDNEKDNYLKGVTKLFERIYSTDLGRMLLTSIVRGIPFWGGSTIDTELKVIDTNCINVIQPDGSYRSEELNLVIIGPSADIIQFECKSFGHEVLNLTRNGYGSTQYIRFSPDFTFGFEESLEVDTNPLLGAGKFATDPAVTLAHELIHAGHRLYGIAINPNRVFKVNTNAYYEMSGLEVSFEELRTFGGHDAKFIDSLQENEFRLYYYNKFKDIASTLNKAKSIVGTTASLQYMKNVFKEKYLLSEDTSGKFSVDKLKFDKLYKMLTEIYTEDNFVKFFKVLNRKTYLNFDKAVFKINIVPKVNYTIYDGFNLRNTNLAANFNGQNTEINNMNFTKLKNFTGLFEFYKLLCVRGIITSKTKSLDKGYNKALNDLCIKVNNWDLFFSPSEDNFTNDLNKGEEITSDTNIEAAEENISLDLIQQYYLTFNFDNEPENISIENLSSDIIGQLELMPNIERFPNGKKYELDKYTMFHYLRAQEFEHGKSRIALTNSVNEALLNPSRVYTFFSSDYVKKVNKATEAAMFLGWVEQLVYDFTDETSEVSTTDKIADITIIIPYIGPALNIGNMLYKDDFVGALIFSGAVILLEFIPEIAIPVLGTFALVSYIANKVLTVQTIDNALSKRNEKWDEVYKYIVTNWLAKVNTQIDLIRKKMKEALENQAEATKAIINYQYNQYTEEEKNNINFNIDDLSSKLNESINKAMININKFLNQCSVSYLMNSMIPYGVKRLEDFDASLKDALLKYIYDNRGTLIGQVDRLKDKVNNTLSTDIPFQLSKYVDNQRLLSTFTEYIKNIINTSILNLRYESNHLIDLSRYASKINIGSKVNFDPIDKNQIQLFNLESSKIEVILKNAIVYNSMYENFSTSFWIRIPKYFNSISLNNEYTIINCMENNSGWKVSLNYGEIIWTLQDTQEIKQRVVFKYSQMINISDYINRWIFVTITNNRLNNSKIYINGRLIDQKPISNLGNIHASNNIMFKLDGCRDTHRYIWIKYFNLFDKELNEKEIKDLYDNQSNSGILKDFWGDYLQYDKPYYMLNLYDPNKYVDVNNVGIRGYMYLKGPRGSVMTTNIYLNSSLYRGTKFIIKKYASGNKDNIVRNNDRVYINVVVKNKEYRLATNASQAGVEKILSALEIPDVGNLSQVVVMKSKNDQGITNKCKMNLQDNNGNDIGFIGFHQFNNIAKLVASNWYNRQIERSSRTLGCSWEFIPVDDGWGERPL

[3] = molecular target: Lethal factor (Bacillus anthracis) (UniProt P15917); assay: Bacillus anthracis lethal factor inhibition, microsphere flow cytometry protease assay, validation at 10 µM (AID 588461); conditions: multiplex microsphere protease cleavage assay, stronger effect = higher value
Lethal factor (Bacillus anthracis), sequence (P15917 whole entry, looked up): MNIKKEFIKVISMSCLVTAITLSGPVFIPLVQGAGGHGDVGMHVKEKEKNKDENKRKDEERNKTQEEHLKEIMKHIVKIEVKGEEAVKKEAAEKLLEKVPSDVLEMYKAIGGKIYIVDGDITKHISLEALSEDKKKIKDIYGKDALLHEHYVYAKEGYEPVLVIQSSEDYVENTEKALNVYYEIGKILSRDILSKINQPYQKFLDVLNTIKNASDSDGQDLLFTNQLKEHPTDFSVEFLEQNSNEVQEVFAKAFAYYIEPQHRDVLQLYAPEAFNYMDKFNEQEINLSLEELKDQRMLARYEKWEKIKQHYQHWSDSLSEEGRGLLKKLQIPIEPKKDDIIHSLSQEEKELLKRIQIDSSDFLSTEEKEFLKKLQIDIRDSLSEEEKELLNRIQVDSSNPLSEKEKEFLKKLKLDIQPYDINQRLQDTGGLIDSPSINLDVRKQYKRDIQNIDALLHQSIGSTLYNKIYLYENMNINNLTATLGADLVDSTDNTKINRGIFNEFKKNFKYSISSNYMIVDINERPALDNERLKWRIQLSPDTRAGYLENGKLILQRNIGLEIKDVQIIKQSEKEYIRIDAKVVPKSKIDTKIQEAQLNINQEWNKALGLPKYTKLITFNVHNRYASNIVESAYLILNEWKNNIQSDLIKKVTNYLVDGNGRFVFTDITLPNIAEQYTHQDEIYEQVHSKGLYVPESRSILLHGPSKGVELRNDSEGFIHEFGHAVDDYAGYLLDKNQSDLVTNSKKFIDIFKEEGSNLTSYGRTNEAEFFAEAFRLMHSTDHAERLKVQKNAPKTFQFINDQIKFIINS

Measured: inhibition

O=C(CN1C(=O)c2ccccc2S1(=O)=O)Nc1ccccc1
inactive: [1] 2.3% | [2] 0.2% | [3] -4.6%

O=C(NCCc1ccccc1)C1CCN(C2CCN(Cc3ccco3)CC2)CC1
inactive: [1] -0.8% | [2] -0.7% | [3] -9.8%

CCOC(=O)Cc1c(C)nc(N)[nH]c1=O
inactive: [1] 2.8% | [2] 0.8% | [3] -3.1%

CC(C)(C)NCC(O)COc1ccccc1C(=O)CCc1ccccc1 (stereo unspecified)
inactive: [1] -5.8% | [2] -2% | [3] -4.9%

COc1cccc(OCC(O)CO)c1 (stereo unspecified)
inactive: [1] -1.4% | [2] -1.1% | [3] -9.1%

O=C1c2ccccc2C2(c3ccccc3)NCCN12 (stereo unspecified)
inactive: [1] -1.6% | [2] -1.3% | [3] 8.5%

CCNC(=O)C(Cc1ccccc1)NC(=O)OCc1ccccc1 (stereo unspecified)
inactive: [1] 0.3% | [2] -1.4% | [3] 5.5%

CCN1CCn2c3c(c4cc(Cl)ccc42)CCCC31 (stereo unspecified)
inactive: [1] 0.6% | [2] 1.4% | [3] -8.7%

COc1ccc(OC)c(-n2c(Cn3c(-c4ccccn4)nc4ccccc43)n[nH]c2=S)c1
inactive: [1] -3.4% | [2] -0.4% | [3] -0.7%

CCCc1cc(C(N)=S)ccn1
inactive: [1] 1.8% | [2] 1.2% | [3] -7.7%

N=C1C(c2ccccc2)=C(O)CN1CCCO
inactive: [1] -2.6% | [2] -1.3% | [3] -5%

NC(CO)C(=O)NNCc1ccc(O)c(O)c1O (stereo unspecified)
inactive: [1] -15.8% | [2] -11.2% | [3] -25.4%
